Data reported in PubChem BioAssay (NCI).
Compounds without any hit were thinned out: in the full panel of roughly 83,000, 20% have a hit.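 The test compound was applied at a single concentration to cells in 96-well plates for 48 hours, and percent growth was recorded.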 Unmarked numbers belong to inactive results. Calls of active or inactive are those of the source. The calls were made as follows: active = growth percent below 10; inactive = the rest.

How the values were obtained:
Assay in all cases: NCI-60 one-dose screen, 48 h (100 = growth as untreated, 0 = no growth, -100 = all killed)
Conditions in all cases: 10 µM unless noted
DU-145 prostate = tested on: DU-145 prostate
K-562 leukemia = tested on: K-562 leukemia
MALME-3M melanoma = tested on: MALME-3M melanoma
MDA-MB-231 breast = tested on: MDA-MB-231 breast
RXF 393 renal = tested on: RXF 393 renal
SF-268 CNS = tested on: SF-268 CNS
SF-295 CNS = tested on: SF-295 CNS
SF-539 CNS = tested on: SF-539 CNS
UACC-257 melanoma = tested on: UACC-257 melanoma
M14 melanoma = tested on: M14 melanoma
HCT-15 colon = tested on: HCT-15 colon
HT29 colon = tested on: HT29 colon
SNB-75 CNS = tested on: SNB-75 CNS
SNB-19 CNS = tested on: SNB-19 CNS
U251 CNS = tested on: U251 CNS
SK-MEL-5 melanoma = tested on: SK-MEL-5 melanoma
UACC-62 melanoma = tested on: UACC-62 melanoma
LOX IMVI melanoma = tested on: LOX IMVI melanoma
SK-MEL-28 melanoma = tested on: SK-MEL-28 melanoma
PC-3 prostate = tested on: PC-3 prostate

Structure (SMILES) | growth (DU-145 prostate) | growth (K-562 leukemia) | growth (MALME-3M melanoma) | growth (MDA-MB-231 breast) | growth (RXF 393 renal) | growth (SF-268 CNS) | growth (SF-295 CNS) | growth (SF-539 CNS) | growth (UACC-257 melanoma) | growth (M14 melanoma) | growth (HCT-15 colon) | growth (HT29 colon) | growth (SNB-75 CNS) | growth (SNB-19 CNS) | growth (U251 CNS) | growth (SK-MEL-5 melanoma) | growth (UACC-62 melanoma) | growth (LOX IMVI melanoma) | growth (SK-MEL-28 melanoma) | growth (PC-3 prostate)
Cc1ccc(/C(N)=N/C(N)=N/c2nc3ccccc3s2)cc1 | 96.5% | 82.5% | 110% | 89.9% | 103% | 103% | 32.9% | 108% | 111% | 107% | 52.2% | 110% | 96.5% | 95.3% | 82% | 91% | 91.9% | -17% (active) | 116% | 
CCCCCCN1C=C/C(=C\C(=O)n2ccc3ccccc32)c2ccccc21 | 74% | 31.8% | 70.6% | 73% | 74.3% | 80.9% | 34.4% | 87% | 71.6% | 78.5% | 79.6% | 65.1% | 65.8% | 56.7% | 46.9% | 30.8% | 57.9% | 18.7% | 101% | 
CSc1ccc(/C(=N/N=C(N)N)c2ccc(Cl)cc2)cc1 | 9.65% (active) | 1.76% (active) | 22.5% | 7.57% (active) | 16.5% | 19.3% | 8.73% (active) | -10.3% (active) | 57.8% | -90.9% (active) | 3.54% (active) | -30.1% (active) | 1.16% (active) | 19.6% | -13.5% (active) | -0.967% (active) | 7.53% (active) | -42.5% (active) | 48.8% | 8.76% (active)
CCOC(=O)C1=C(C)NC(C)=C(C(=O)OCc2ccccc2)C1c1cccc(C#N)c1 (centres undefined) | 57.2% | 16.9% | 38% | 52.3% | 44.5% | 57.1% | 15.5% | 23.1% | 55.9% | 14.6% | 23% | 11.5% | -4.08% (active) | 41.5% | 41.4% | 54.3% | 33.4% | 35.8% | 51.2% | 
OCC(Nc1ncnc2ccc(-c3cnc4cnccn34)cc12)c1ccccc1 (centres undefined) | 47.4% | 60.2% | 81.5% | 83.2% | 65.4% | 75.9% | 64.7% | 79% | 80.7% | 93.3% | 92.3% | 83.5% | 85.6% | 70.6% | 88.5% | 37.5% | 74.1% | 85.2% | 97.8% | 79.9%
CCOC(=O)C1=C(C)NC(C)=C(C(=O)OC(C)C)C1c1cccc(C#N)c1 (centres undefined) | 104% | 93.9% | 97.2% | 95.2% | 90.8% | 96.9% | 106% | 104% | 104% | 105% | 99.1% | 108% | 84.5% | 101% | 100% | 99.6% | 93.3% | 95.2% | 105% | 87.2%
CC[C@]12C=CCN3CC[C@]4(C(=C(C(=O)OC)C1)Nc1cc5c(cc14)[C@@H]1[C@H](O5)[C@@H](O)[C@@]4(CC)CC(C(=O)OC)=C5Nc6cc(O)ccc6[C@@]56CCN1C46)C32 (some centres undefined) | 22% | 3.36% (active) | 19.3% | 21% | -40.2% (active) | 6.98% (active) | 8.14% (active) | 4.2% (active) | 21.8% | 15.7% | -44.6% (active) | 4.53% (active) | -2.38% (active) | 23.4% | 8.74% (active) | -41.5% (active) | 19% | -83.8% (active) | 17.4% | 20.8%
CCCCCC[n+]1ccc(SCC(=O)n2ccc3ccccc32)c2ccccc21 | 94.1% | 51.7% | 91.4% | 89.5% | 113% | 101% | 82.2% | 96.3% | 100% | 89% | 94.3% | 84% | 100% | 86.8% | 94.4% | 88.7% | 73.3% | 91.5% | 106% | 83.7%
CCOC(=O)c1c(NC(=O)c2ccc(C(F)(F)F)cc2)sc2c3c(ccc12)OCN(C)C3 | 21.6% | -28.3% (active) | 72.6% | 10.9% | -70% (active) | 63.6% | 66.2% | -73.1% (active) | 71.6% | 30.1% | -38.2% (active) | -81% (active) | 69.7% | 26.7% | -72.5% (active) | 94.7% | 88% | -95.1% (active) | 95.8% | 
CC(C)(C)Nc1nc2c(OCCc3ccccc3)cccn2c1-c1cccc(Oc2ccccc2)c1 | 25.5% | 15.7% | 0.427% (active) | 17.7% | -8.9% (active) | 32.4% | 6.47% (active) | -0.94% (active) | 6.07% (active) | 18% | 6.6% (active) | 6.41% (active) | 43.5% | 24.5% | 13.5% | -75% (active) | 15% | 3.93% (active) | 34% | 17.5%
CCc1cccc2c3c(sc12)C(c1ccc(F)cc1)C(C#N)=C(/N=C/c1ccc(Cl)cc1)O3 (centres undefined) | 29% | 10.5% | 57.2% | 30.3% | -7.19% (active) | 43.5% | 6.46% (active) | -6.53% (active) | 69.4% | 9.94% (active) | 12.9% | -18.9% (active) | 34.8% | 27.1% | 14.5% | 32.4% | 23.8% | 30.3% | 61.9% | 21.7%
CC(O)c1cccc(/C(N)=N/C(N)=N/c2nc3ccccc3s2)c1 (centres undefined) | 96.8% | 72% | 97% | 94.9% | 104% | 94.3% | 86.7% | 96.8% | 103% | 94.4% | 56.7% | 110% | 80% | 89.3% | 74.2% | 83.4% | 87.8% | 64.3% | 100% | 
COc1ccc2[nH]cc(/C=N/Nc3ccnc4cc(Cl)ccc34)c2c1 | -98.9% (active) | -4.83% (active) | -97.7% (active) | -93.9% (active) | -100% (active) | -60.7% (active) | -100% (active) | -100% (active) | -84.2% (active) | -79.7% (active) | -88.1% (active) | -42.3% (active) | -94.1% (active) | -100% (active) | -83.3% (active) | -100% (active) | -98.3% (active) | -92.7% (active) | -100% (active) | -86.4% (active)
O=C(CSc1nc2ccccc2c(=O)n1-c1ccccc1)Nc1ccc(S(=O)(=O)Nc2nccs2)cc1 | 84.1% | 58.2% | 88.5% | 74.1% | 76.5% | 44.5% | 98.2% | 69% | 62.8% | 78.6% | 66.5% | 69.5% | 57.4% | 43.7% | 2.78% (active) | 66.5% | 71.4% | 36.5% | 76.3% | 91%
C#Cc1nc(C(=O)NCCCCCCC(=O)NO)cs1 | -51.1% (active) | 5.86% (active) | -61% (active) | -71.8% (active) | -78.7% (active) | 2.01% (active) | -2.7% (active) | -80.1% (active) | 23% | 16.6% | 41.3% | 5.53% (active) | -65.2% (active) | 30.6% | 6.04% (active) | -55.9% (active) | -63.1% (active) | -84.6% (active) | -53.1% (active) | 
